# Measured values published in PubChem BioAssay (Tox21).
# Records with an inconclusive call do not appear. Entries that show only a call come without a potency. Calls of active or inactive are those of the source. Calls follow the shape of the full dose curve.
# Test system: thyroid hormone receptor (rat, GH3 cells)
# Test: qHTS assay to identify small molecule agonists of the thyroid receptor (TR) signaling pathway (AID 743066)
# Conditions: GH3.TRE-Luc cells, TR agonist luciferase, 24 h; series mostly up to 83.9 µM
row,Structure (SMILES),outcome
1,NCC1CCCC(CN)C1 (stereo not drawn),inactive
2,O=C(C(=O)c1ccccc1)c1ccccc1,inactive
3,C[N+](C)(C)CCOC(N)=O,inactive
4,c1cnc2c(n1)CCCC2,inactive
5,Nc1nccs1,inactive
6,CCCCCCOC(=O)CCCCCCCC(=O)OCCCCCC,inactive
7,COCCOC,inactive
8,C/C=C(\C)C(=O)OCCC(C)CCC=C(C)C (stereo not drawn),inactive
9,CC(=N\O)/C(C)=N/O,inactive
10,CC(C)CCCCCOC(=O)CCCCC(=O)OCCCCCC(C)C,inactive
11,CO[C@H]1O[C@H](CO)[C@@H](O)[C@H](O)[C@H]1O,inactive
12,CN1CCN(CCCN2c3ccccc3Sc3ccc(S(=O)(=O)N(C)C)cc32)CC1,inactive
13,O=C(CCCCCCCCC#CI)Oc1ccccc1,inactive
14,CCCCN(CCCC)CCCOC(=O)c1ccc(N)cc1,inactive
15,CC1=CC(=O)CC(C)(C)C1(O)/C=C/C(C)=C\C(=O)O (stereo not drawn),inactive
16,CCCC(=O)O[C@]1(C(=O)COC(=O)CC)CC[C@H]2[C@@H]3CCC4=CC(=O)CC[C@]4(C)[C@H]3[C@@H](O)C[C@@]21C,inactive
17,Cc1ccccc1N1C(=O)c2cc(S(N)(=O)=O)c(Cl)cc2NC1C (stereo not drawn),inactive
18,Cc1ccc(Nc2nccc(N(C)c3ccc4c(C)n(C)nc4c3)n2)cc1S(N)(=O)=O,inactive
19,Cc1ccc(/C=N/n2c(-c3ccccc3)csc2=S)cc1,inactive
20,Cc1cnc(C)c(C)n1,inactive

row,Structure (SMILES),outcome
1,CC(C)(C)C(=O)O,inactive
2,CCCCC(=O)O[C@]1(C(=O)CO)CC[C@H]2[C@@H]3CCC4=CC(=O)CC[C@]4(C)[C@H]3[C@@H](O)C[C@@]21C,inactive
3,COC(=O)Nc1nc2ccc(C(=O)c3cccs3)cc2[nH]1,inactive
4,CC(C)c1nnc2ccc(-c3ocnc3-c3cc(F)ccc3F)cn12,inactive
5,C[N+]1(C)CCC(=C(c2ccccc2)c2ccccc2)CC1,inactive
6,CC(=O)[C@H]1CC[C@H]2[C@@H]3C[C@H](C)C4=CC(=O)CC[C@]4(C)[C@H]3[C@@H](O)C[C@]12C,inactive
7,C=CC(=C)CCCC(C)(C)OC(C)=O,inactive
8,Fc1c(F)c(F)c(Br)c(F)c1F,inactive
9,Nc1nc(Cl)nc2c1ncn2[C@@H]1O[C@H](CO)[C@@H](O)[C@@H]1F,inactive
10,CCOC(=O)[C@@H](C)Oc1ccc(Oc2nc3ccc(Cl)cc3o2)cc1,inactive
11,CN(C)C(=O)Nc1ccc(Oc2ccc(Cl)cc2)cc1,inactive
12,CCCCC(CC)CNCC(CC)CCCC (stereo not drawn),inactive
13,C[Si]1(C)O[Si](C)(C)O[Si](C)(C)O1,inactive
14,Cc1oc(C)c(C(=O)Nc2ccccc2)c1C,inactive
15,COCc1c(C(C)C)nc(C(C)C)c(/C=C/[C@@H](O)C[C@@H](O)CC(=O)O)c1-c1ccc(F)cc1,inactive
16,CCC(C)=O,inactive
17,CC1(C)C(=O)N(Br)C(=O)N1Cl,inactive
18,CC1CC(O)CC(C)(C)C1 (stereo not drawn),inactive
19,CC1C2CC(CC2C2CCCC(O)C2)C1(C)C (stereo not drawn),inactive
20,CCCCCCCCSCCO,inactive

# Test system: not listed separately
# Test: qHTS assay to identify small molecule antagonists of the estrogen receptor alpha (ER-alpha) signaling pathway - cell viability counter screen (AID 743074);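 also: HEK293 cells carrying ER-alpha-UAS-bla reporter stimulated with 17beta-estradiol; nearly all actives have a fitted effect of over 45% in size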
# Conditions: ERalpha-bla HEK293 viability, CellTiter-Glo luminescence, 18 h; series mostly up to 69.4 µM
row,Structure (SMILES),Potency
1,NCC1CCCC(CN)C1 (stereo not drawn),inactive
2,O=C(C(=O)c1ccccc1)c1ccccc1,inactive
3,C[N+](C)(C)CCOC(N)=O,inactive
4,c1cnc2c(n1)CCCC2,inactive
5,Nc1nccs1,inactive
6,CCCCCCOC(=O)CCCCCCCC(=O)OCCCCCC,inactive
7,COCCOC,inactive
8,C/C=C(\C)C(=O)OCCC(C)CCC=C(C)C (stereo not drawn),inactive
9,CC(=N\O)/C(C)=N/O,inactive
10,CC(C)CCCCCOC(=O)CCCCC(=O)OCCCCCC(C)C,inactive
11,CO[C@H]1O[C@H](CO)[C@@H](O)[C@H](O)[C@H]1O,inactive
12,CN1CCN(CCCN2c3ccccc3Sc3ccc(S(=O)(=O)N(C)C)cc32)CC1,inactive
13,CCCCN(CCCC)CCCOC(=O)c1ccc(N)cc1,inactive
14,CC1=CC(=O)CC(C)(C)C1(O)/C=C/C(C)=C\C(=O)O (stereo not drawn),inactive
15,CCCC(=O)O[C@]1(C(=O)COC(=O)CC)CC[C@H]2[C@@H]3CCC4=CC(=O)CC[C@]4(C)[C@H]3[C@@H](O)C[C@@]21C,inactive
16,Cc1ccccc1N1C(=O)c2cc(S(N)(=O)=O)c(Cl)cc2NC1C (stereo not drawn),inactive
17,Cc1cnc(C)c(C)n1,inactive

row,Structure (SMILES),Potency
1,CC(C)(C)C(=O)O,inactive
2,CCCCC(=O)O[C@]1(C(=O)CO)CC[C@H]2[C@@H]3CCC4=CC(=O)CC[C@]4(C)[C@H]3[C@@H](O)C[C@@]21C,inactive
3,CC(C)c1nnc2ccc(-c3ocnc3-c3cc(F)ccc3F)cn12,inactive
4,C[N+]1(C)CCC(=C(c2ccccc2)c2ccccc2)CC1,inactive
5,CC(=O)[C@H]1CC[C@H]2[C@@H]3C[C@H](C)C4=CC(=O)CC[C@]4(C)[C@H]3[C@@H](O)C[C@]12C,inactive
6,C=CC(=C)CCCC(C)(C)OC(C)=O,inactive
7,Fc1c(F)c(F)c(Br)c(F)c1F,inactive
8,CCOC(=O)[C@@H](C)Oc1ccc(Oc2nc3ccc(Cl)cc3o2)cc1,inactive
9,CN(C)C(=O)Nc1ccc(Oc2ccc(Cl)cc2)cc1,inactive
10,CCCCC(CC)CNCC(CC)CCCC (stereo not drawn),inactive
11,COCc1c(C(C)C)nc(C(C)C)c(/C=C/[C@@H](O)C[C@@H](O)CC(=O)O)c1-c1ccc(F)cc1,inactive
12,CCC(C)=O,inactive
13,CC1(C)C(=O)N(Br)C(=O)N1Cl,inactive
14,CC1CC(O)CC(C)(C)C1 (stereo not drawn),inactive
15,CC1C2CC(CC2C2CCCC(O)C2)C1(C)C (stereo not drawn),inactive
16,CCCCCCCCSCCO,inactive
